The target of experiment [1] is Hypoxia-inducible factor 1-alpha (Homo sapiens) (UniProt Q16665). In words: ATG_HIF1a_CIS: Attagene CIS-FACTORIAL HepG2 Assay for human Hypoxia Inducible Factor 1 (HIF1A) (AID 2282951; active = hit-call score of the fitted dose curve at least 0.9, where 1 is the maximum; inactive = score below 0.9). The conditions noted are these: HepG2 Attagene cis-factorial HIF1a reporter transcription; actives raise or lower the signal. Put shortly: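 HepG2, transient cis-reporter library, 24 h dosing. RNA → RT (oligo dT) → PCR → 6-FAM primer extension → HpaI → CE. Bidirectional curve fit vs DMSO.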
Hypoxia-inducible factor 1-alpha (Homo sapiens), sequence (Q16665 whole entry, looked up): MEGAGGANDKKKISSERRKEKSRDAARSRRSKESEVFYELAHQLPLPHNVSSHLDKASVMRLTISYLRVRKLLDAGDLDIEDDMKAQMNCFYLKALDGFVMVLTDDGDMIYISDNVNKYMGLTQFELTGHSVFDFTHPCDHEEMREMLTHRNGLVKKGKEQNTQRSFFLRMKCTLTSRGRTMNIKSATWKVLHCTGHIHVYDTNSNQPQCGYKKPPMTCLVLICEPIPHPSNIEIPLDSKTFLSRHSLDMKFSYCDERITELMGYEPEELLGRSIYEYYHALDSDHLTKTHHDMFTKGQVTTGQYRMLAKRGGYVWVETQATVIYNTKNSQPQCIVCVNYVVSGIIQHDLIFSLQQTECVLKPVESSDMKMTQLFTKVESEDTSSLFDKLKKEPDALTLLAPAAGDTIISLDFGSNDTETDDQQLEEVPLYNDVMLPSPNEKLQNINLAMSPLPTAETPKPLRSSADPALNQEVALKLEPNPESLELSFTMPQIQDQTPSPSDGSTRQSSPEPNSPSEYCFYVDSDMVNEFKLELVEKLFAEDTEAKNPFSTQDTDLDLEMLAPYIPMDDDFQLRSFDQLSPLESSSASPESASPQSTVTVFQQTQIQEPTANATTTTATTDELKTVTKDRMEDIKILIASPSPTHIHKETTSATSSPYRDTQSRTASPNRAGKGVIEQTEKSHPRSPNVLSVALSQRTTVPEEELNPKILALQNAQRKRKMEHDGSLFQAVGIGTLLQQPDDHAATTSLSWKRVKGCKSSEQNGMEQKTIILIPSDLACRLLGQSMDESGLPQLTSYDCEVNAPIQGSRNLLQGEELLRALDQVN

Experiment [2] can be described thus: ATG_PPRE_CIS: Attagene CIS-FACTORIAL HepG2 Assay for human Peroxisome Proliferator-activated Response Element (PPRE) (AID 2282958; active = hit-call score of the fitted dose curve at least 0.9, where 1 is the maximum; inactive = score below 0.9). As to conditions: HepG2 PPRE cis-element reporter, Attagene transcription factor profiling; actives raise or lower the signal. Put shortly:
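Transcript-level reporter induction in transfected HepG2 cells after 24 h chemical exposure, quantified by fluorescence from RT-PCR products separated by capillary electrophoresis.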

Experiment [3] can be described thus: ATG_GAL4_TRANS: Attagene TRANS-FACTORIAL HepG2 Assay for GAL4 (Internal Marker) (AID 2282976). As to conditions: HepG2 Attagene TRANS GAL4 internal marker reporter. The essentials: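 Fluorescence from capillary electrophoresis of labelled RT-PCR products quantifies reporter mRNA induction after 24 h dosing of HepG2 cells carrying transfected GAL4-UAS reporter transcription units. Vehicle DMSO serves as baseline.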

Experiment [4] has as its target Nuclear receptor subfamily 4 group A member 2 (Homo sapiens) (UniProt P43354). Nature of the experiment: ATG_NURR1_TRANS: Attagene TRANS-FACTORIAL HepG2 Assay for human Nuclear Receptor Related Protein 1 (NURR1) (AID 2282985). The conditions noted are these: HepG2 Attagene TRANS reporter, mRNA readout. The essentials:
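HepG2 cells transiently transfected with NURR1-Gal4 chimera and GAL4-UAS reporter units; after 24 hr compound exposure, reporter mRNA quantified by RT-PCR and capillary electrophoresis; gain of signal fitted against DMSO.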

For experiment [5], the target named is human Peroxisome Proliferator-activated Receptor alpha (PPARa), PPARA (gene 5465) (UniProt Q07869). Nature of the experiment: ATG_PPARa_TRANS: Attagene TRANS-FACTORIAL HepG2 Assay for human Peroxisome Proliferator-activated Receptor alpha (PPARa) (AID 2283001).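 For AC50: potency for gain of reporter signal over DMSO so agonist or activator.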 The essentials:
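HepG2 cells transiently transfected with multiplexed GAL4-UAS reporters driven by exogenous chimeric NR-Gal4 proteins; reporter mRNA measured after 24 h dosing. Read-out by RT-PCR, 6-FAM labelling, HpaI digestion and capillary electrophoresis; gain of signal versus DMSO.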

Experiment [6] concerns the target human Peroxisome Proliferator-activated Receptor delta (PPARd), PPARD (gene 5467) (UniProt Q03181). Nature of the experiment: ATG_PPARd_TRANS: Attagene TRANS-FACTORIAL HepG2 Assay for human Peroxisome Proliferator-activated Receptor delta (PPARd) (AID 2283002). Put shortly: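 HepG2 cells transiently transfected with GAL4-UAS multiplexed reporter units driven by exogenous chimeric NR-GAL4 proteins; 24 h compound exposure. Reporter mRNA measured by RT-PCR, 6-FAM primer extension, HpaI digestion and capillary electrophoresis; gain of signal fitted relative to DMSO.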

Experiment [7] has as its target Peroxisome proliferator-activated receptor gamma (Homo sapiens) (UniProt P37231). In words: ATG_PPARg_TRANS: Attagene TRANS-FACTORIAL HepG2 Assay for human Peroxisome Proliferator-activated Receptor-gamma (PPARg) (AID 2283007). The essentials: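 Human hepatoma HepG2, transient MRTU transfection, 24 h treatment. mRNA reporter signal by RT-PCR plus capillary electrophoresis, fluorescence detection; fitted for increase over DMSO negative control.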

Experiment [8] addresses human RAR-related Orphan Receptor beta (RORb), RORB (gene 6096) (UniProt Q92753). Nature of the experiment: ATG_RORb_TRANS: Attagene TRANS-FACTORIAL HepG2 Assay for human RAR-related Orphan Receptor beta (RORb) (AID 2283010). Put shortly:
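HepG2 cells transiently transfected with GAL4-UAS reporter units expressing chimeric NR-Gal4 protein; reporter mRNA measured 24 h after dosing by RT-PCR, 6-FAM labelling and capillary electrophoresis. Gain-of-signal fitted relative to DMSO baseline.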

The target in experiment [9] is human RAR-related Orphan Receptor gamma (RORg), RORC (gene 6097) (UniProt P51449). Nature of the experiment: ATG_RORg_TRANS: Attagene TRANS-FACTORIAL HepG2 Assay for human RAR-related Orphan Receptor gamma (RORg) (AID 2283011). The essentials: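 Activity is scored as increase in GAL4-UAS reporter mRNA over DMSO, detected by fluorescent RT-PCR and capillary electrophoresis in HepG2 cells transiently expressing a RORg-Gal4 chimera, 24 h after dosing.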
human RAR-related Orphan Receptor gamma (RORg), RORC (gene 6097), sequence (P51449 whole entry, looked up, the tested form may be a part): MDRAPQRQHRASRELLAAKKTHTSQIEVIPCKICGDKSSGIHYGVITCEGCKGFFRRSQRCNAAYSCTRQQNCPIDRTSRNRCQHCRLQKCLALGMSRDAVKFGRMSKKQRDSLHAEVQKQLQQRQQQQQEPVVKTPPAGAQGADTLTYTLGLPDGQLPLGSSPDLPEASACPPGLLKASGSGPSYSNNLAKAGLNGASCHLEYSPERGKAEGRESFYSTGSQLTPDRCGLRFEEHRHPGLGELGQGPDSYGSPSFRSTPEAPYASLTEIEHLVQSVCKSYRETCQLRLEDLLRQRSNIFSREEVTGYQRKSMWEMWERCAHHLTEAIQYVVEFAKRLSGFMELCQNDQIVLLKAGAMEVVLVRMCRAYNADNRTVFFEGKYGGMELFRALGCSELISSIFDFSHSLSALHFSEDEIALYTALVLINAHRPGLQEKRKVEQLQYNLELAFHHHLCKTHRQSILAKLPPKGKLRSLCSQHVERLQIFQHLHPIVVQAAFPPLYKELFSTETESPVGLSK

The target in experiment [10] is human Thyroid Receptor alpha (THRa1), THRA (gene 7067) (UniProt P10827). In words: ATG_THRa1_TRANS: Attagene TRANS-FACTORIAL HepG2 Assay for human Thyroid Receptor alpha (THRa1) (AID 2283014). Put shortly:
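First, HepG2 cells receive multiple GAL4-UAS reporter units and the chimeric receptor. They are then dosed for 24 h, after which RNA is reverse-transcribed, amplified, labelled, HpaI-cut and sized by capillary electrophoresis; gain relative to DMSO is scored.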

Experiment [11] is described as follows: TOX21_p53_BLA_p3_viability: Viability Assessment in the Tox21 HCT-116 p53 Agonism Beta-lactamase Assay, Phase 3 (AID 2283593).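 Note: cells exposed to compound for 16 h before reading.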 The essentials: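 HCT116 cells, 4000/well, dosed 5 h after plating by pin transfer (217-fold dilution from DMSO stock) and incubated 16 h at 37C, 5% CO2. Viability read as ATP luminescence with CellTiter-Glo after 30 min at room temperature.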

Experiment [12] is described as follows: TOX21_p53_BLA_p4_viability: Viability Assessment in the Tox21 HCT-116 p53 Agonism Beta-lactamase Assay, Phase 4 (AID 2283597).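 Note: hits lower the luminescence signal meaning cytotoxicity.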 Put shortly: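 Compound exposure of HCT116 cells lasts 16 h at 37C, 5% CO2, with DMSO stocks diluted 217-fold. Cellular ATP is then quantified by CellTiter-Glo luminescence after 30 min at room temperature.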
The target in experiment [13] is Bile acid receptor (Homo sapiens) (UniProt Q96RI1). In words: ATG_IR1_CIS: Attagene CIS-FACTORIAL HepG2 Assay for human Nuclear Receptor Subfamily 1 Group H Member 4 (NR1H4), IR1 submotif (AID 2282946; active = hit-call score of the fitted dose curve at least 0.9, where 1 is the maximum; inactive = score below 0.9). The conditions noted are these: IR1 reporter transcription, actives raise or lower the signal. Put shortly:
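HepG2 cells transiently transfected with multiple cis-promoter-driven reporter units to measure endogenous transcription factor activity; 24 h exposure. Reporter mRNA read by RT-PCR, FAM labelling, HpaI digestion and capillary electrophoresis. Bidirectional fit versus DMSO.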

In experiment [14] the target is Nuclear receptor subfamily 1 group I member 3 (Homo sapiens) (UniProt Q14994). Nature of the experiment: ATG_CAR_TRANS: Attagene TRANS-FACTORIAL HepG2 Assay for human Constitutive Androstane Receptor (CAR) (AID 2282969).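 Note: activators raise reporter mRNA above DMSO so AC50 marks induction.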 The conditions noted are these: HepG2 Attagene TRANS-FACTORIAL CAR reporter. Put shortly: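 HepG2 cells transiently transfected with GAL4-UAS reporter units; TRANS format reads activity of exogenous chimeric NR-Gal4 protein. After 24 h dosing, reporter mRNA quantified by RT-PCR, 6-FAM labelling and capillary electrophoresis; gain of signal fitted against DMSO.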
Nuclear receptor subfamily 1 group I member 3 (Homo sapiens), sequence (Q14994 whole entry, looked up, the tested form may be a part): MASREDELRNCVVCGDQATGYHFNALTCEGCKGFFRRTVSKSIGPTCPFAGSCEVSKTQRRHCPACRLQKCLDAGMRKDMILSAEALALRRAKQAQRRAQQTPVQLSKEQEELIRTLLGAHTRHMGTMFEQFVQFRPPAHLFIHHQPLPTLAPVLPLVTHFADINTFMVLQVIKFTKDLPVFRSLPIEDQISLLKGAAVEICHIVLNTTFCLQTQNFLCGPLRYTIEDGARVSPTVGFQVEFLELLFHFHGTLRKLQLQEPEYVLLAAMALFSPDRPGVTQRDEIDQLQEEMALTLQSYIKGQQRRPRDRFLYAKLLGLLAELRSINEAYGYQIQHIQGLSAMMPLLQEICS

Experiment [15] in a line: ATG_M_19_TRANS: Attagene TRANS-FACTORIAL HepG2 Assay for M19 Transcription Factor (Internal Marker) (AID 2282974). The conditions noted are these: HepG2 Attagene TRANS-FACTORIAL M19 internal marker reporter. The essentials:
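After transfection of HepG2 with GAL4-UAS-driven reporter constructs, cells are dosed for 24 h. Total RNA is reverse-transcribed, reporter sequences PCR-amplified and labelled, then HpaI-digested and sized by capillary electrophoresis.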

For experiment [16], the target named is Bile acid receptor (Homo sapiens) (UniProt Q96RI1). Nature of the experiment: ATG_FXR_TRANS: Attagene TRANS-FACTORIAL HepG2 Assay for Farnesoid X Receptor (FXR) (AID 2282979).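 Note: hits raise reporter mRNA above DMSO so AC50 marks FXR activation.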 As to conditions: HepG2 Attagene TRANS FXR-GAL4 reporter transcription. The essentials:
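Chimeric FXR-GAL4 activity in transiently transfected human HepG2 liver cells is scored as induction of reporter mRNA after 24 h of dosing. Detection uses RT-PCR with fluorescent labelling and capillary electrophoresis, with DMSO serving as baseline.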

Experiment [17] concerns the target Oxysterols receptor LXR-alpha (Homo sapiens) (UniProt Q13133). In words: ATG_LXRa_TRANS: Attagene TRANS-FACTORIAL HepG2 Assay for human Liver X Receptor alpha (LXRa) (AID 2282980). The conditions noted are these: HepG2 Attagene TRANS reporter, LXRa transactivation. Put shortly:
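Transient HepG2 transfectants, 24 h dosing, RT-PCR/CE mRNA reporter quantitation; gain-of-signal vs DMSO.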

For experiment [18], the target named is Glucocorticoid receptor (Homo sapiens) (UniProt P04150). In words: ATG_GR_TRANS: Attagene TRANS-FACTORIAL HepG2 Assay for human Glucocorticoid Receptor (GR) (AID 2282978).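 Note: activators score as hits since higher reporter transcript over DMSO is fitted.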 The conditions noted are these: HepG2 Attagene TRANS GR reporter, mRNA transcription. Put shortly:
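Multiplexed TRANS reporter system, HepG2; 24 h exposure; RNA → oligo(dT) RT → reporter-specific PCR → 6-FAM primer extension → HpaI cut → CE fluorescence. Gain-of-signal vs DMSO.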

Experiment [19] has as its target human Vitamin D Receptor (VDR), VDR (gene 7421) (UniProt P11473). Nature of the experiment: ATG_VDR_TRANS: Attagene TRANS-FACTORIAL HepG2 Assay for human Vitamin D Receptor (VDR) (AID 2283022). Put shortly:
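Fluorescence of labelled reporter cDNA fragments, resolved by capillary electrophoresis, gives mRNA induction after 24 h treatment of HepG2 cells carrying transfected Gal4-fusion reporter units. Activity is fitted in the positive direction with DMSO as baseline.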

Experiment [20] is described as follows: ACEA_ER_AUC_viability: ACEA Biosciences xCELLigence Real-Time Cell Analysis on Estrogen Receptor Agonism for Viability (AID 2283782).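 Note: continuous compound exposure with impedance area under curve over 80 h; hit means loss of impedance signal meaning reduced cell growth or viability.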 Put shortly: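 T47D cells preconditioned in phenol red-free RPMI with charcoal-stripped FBS, then dosed with 8-point 1:4 series from 100 uM (up to 0.5% DMSO). Impedance monitored up to ~80 h; area-under-curve loss versus DMSO taken as viability.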

Inconclusive results are not listed. Active and inactive are the calls of the source. Rule for the calls, unless noted: active = hit-call score of the fitted dose curve at least 0.9, where 1 is the maximum; inconclusive = response in the unintended direction; inactive = score below 0.9.

human Peroxisome Proliferator-activated Receptor alpha (PPARa), PPARA (gene 5465), sequence (Q07869 whole entry, looked up, the tested form may be a part): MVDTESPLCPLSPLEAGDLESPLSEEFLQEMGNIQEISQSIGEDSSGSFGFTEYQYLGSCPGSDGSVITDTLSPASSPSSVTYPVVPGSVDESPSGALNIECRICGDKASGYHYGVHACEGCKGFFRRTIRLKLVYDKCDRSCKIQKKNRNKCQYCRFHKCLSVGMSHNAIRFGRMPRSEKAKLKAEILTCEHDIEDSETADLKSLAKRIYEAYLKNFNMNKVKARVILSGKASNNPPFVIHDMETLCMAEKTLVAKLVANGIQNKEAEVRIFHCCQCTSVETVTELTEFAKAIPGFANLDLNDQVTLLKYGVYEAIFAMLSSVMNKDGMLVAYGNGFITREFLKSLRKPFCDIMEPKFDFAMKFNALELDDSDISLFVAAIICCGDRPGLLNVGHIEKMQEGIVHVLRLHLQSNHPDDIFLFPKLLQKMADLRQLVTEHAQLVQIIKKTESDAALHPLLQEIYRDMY
human Peroxisome Proliferator-activated Receptor delta (PPARd), PPARD (gene 5467), sequence (Q03181 whole entry, looked up, the tested form may be a part): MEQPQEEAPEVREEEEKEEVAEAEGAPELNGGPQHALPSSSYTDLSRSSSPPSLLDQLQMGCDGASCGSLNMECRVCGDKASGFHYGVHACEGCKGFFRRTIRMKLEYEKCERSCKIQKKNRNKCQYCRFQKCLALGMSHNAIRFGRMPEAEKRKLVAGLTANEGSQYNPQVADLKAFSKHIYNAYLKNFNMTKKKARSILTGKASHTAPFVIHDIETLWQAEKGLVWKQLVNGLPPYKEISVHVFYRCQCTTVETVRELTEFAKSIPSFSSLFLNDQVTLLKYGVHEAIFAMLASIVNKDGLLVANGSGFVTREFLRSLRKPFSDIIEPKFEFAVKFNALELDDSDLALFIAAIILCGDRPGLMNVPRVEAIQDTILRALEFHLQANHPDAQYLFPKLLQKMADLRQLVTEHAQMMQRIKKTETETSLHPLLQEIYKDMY
Nuclear receptor subfamily 4 group A member 2 (Homo sapiens), sequence (P43354 whole entry, looked up, the tested form may be a part): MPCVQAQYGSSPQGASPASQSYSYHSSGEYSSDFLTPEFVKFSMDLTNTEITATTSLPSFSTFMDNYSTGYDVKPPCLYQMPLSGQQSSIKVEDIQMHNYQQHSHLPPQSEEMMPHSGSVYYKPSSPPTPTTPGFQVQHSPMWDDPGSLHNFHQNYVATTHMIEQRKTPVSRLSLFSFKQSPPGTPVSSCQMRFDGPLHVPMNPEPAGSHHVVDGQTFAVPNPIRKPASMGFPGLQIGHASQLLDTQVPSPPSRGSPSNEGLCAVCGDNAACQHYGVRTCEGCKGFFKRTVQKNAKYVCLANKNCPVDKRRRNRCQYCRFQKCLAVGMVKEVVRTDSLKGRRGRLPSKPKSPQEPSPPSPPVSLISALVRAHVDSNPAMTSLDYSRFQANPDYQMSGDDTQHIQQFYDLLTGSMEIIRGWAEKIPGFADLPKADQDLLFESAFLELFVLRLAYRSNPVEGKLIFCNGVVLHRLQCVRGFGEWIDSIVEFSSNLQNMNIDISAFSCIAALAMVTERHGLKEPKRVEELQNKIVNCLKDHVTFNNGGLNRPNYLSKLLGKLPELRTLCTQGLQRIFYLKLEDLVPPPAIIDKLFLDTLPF
Oxysterols receptor LXR-alpha (Homo sapiens), sequence (Q13133 whole entry, looked up): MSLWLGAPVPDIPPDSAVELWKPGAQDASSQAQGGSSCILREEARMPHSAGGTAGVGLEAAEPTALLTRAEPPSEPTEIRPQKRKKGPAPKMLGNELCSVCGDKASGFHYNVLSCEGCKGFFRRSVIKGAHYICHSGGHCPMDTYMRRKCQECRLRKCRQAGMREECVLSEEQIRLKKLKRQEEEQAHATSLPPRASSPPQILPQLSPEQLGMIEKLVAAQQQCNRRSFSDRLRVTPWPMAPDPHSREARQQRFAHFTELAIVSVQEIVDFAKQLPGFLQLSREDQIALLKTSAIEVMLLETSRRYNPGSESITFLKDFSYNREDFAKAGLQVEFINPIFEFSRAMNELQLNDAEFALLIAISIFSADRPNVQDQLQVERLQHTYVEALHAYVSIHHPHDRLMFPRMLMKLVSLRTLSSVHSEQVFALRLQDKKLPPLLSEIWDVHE
Bile acid receptor (Homo sapiens), sequence (Q96RI1 whole entry, looked up, the tested form may be a part): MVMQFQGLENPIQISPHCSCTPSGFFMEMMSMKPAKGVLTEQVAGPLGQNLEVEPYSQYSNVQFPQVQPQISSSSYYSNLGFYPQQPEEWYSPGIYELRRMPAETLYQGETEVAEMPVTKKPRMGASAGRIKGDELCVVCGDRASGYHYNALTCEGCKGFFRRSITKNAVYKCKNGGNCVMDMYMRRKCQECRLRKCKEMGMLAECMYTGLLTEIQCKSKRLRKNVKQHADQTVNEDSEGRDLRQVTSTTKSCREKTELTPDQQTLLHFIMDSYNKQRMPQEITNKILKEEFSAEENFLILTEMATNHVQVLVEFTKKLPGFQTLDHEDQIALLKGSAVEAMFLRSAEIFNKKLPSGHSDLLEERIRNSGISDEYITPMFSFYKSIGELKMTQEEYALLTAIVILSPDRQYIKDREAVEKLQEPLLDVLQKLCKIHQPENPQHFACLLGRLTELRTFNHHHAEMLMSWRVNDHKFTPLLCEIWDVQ
human Thyroid Receptor alpha (THRa1), THRA (gene 7067), sequence (P10827 whole entry, looked up, the tested form may be a part): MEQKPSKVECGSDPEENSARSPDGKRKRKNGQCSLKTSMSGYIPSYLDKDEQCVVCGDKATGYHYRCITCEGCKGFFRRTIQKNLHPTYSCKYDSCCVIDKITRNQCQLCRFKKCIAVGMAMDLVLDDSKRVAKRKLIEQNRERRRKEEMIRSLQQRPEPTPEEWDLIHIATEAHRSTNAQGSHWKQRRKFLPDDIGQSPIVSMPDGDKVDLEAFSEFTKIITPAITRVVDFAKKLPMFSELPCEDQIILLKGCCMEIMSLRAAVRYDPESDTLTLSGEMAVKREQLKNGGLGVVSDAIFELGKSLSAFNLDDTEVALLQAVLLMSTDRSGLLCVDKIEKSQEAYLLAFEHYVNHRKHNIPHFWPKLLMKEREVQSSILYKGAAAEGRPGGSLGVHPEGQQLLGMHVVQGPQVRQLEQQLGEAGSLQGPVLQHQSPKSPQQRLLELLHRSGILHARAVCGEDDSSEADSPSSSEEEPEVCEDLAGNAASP

As to `OCCOCCOCCOCCOCCO`, the call in [1], in experiment [2], in experiment [3], in experiment [4], in experiment [5] and in experiment [6] was inactive. In addition, the call in experiment [7], in experiment [8], in experiment [9], in experiment [10], in experiment [11] and in experiment [12] was inactive.
For orientation: AC50 means the concentration at which the activity in the assay is half-maximal. `O=C(CC(C(=O)OC1CCCCC1)S(=O)(=O)O)OC1CCCCC1` (centres undefined): the compound was classed as inactive in experiment [13], in [1], in [2], in experiment [14], in [15] and in experiment [3]. Further, the call in experiment [16], in [17], in experiment [9], in experiment [10] and in [11] was inactive. The values for the AC50 in experiment [5] and in experiment [7] were 35.1 µM (active) and 47.7 µM (active), respectively.
`COC(=O)/C=C\C(=O)OC`: the outcome in experiment [18], in [17], in experiment [4], in [5], in experiment [6] and in [10] was inactive. In addition, the compound was called inactive in [19] and in experiment [11]. In experiment [20], the half-maximal activity concentration (AC50) is 76.9 µM (active).
On to `COC(=O)[C@]1(C)CCC[C@@]2(C)[C@H]1CC=C1C=C(C(C)C)CC[C@@H]12`, for which the half-maximal activity concentration (AC50) is 6.77 µM (active) in experiment [13], 33 µM (active) in experiment [16] and 73.3 µM (active) in [20]. Moreover, the compound was classed as inactive in experiment [1], in experiment [14], in experiment [17], in experiment [19], in [11] and in experiment [12].
On to `O=C(C(=O)c1ccccc1)c1ccccc1`, for which the result in experiment [1], in experiment [14], in [15] and in experiment [10] was inactive.
Turning to `CCC(C)NC(N)=O` (centres undefined), the outcome in experiment [2], in experiment [14], in experiment [17], in experiment [4], in experiment [8] and in experiment [9] was inactive. Also, the outcome in experiment [12] was inactive. The AC50 in [20] is 50 µM (active).
Turning to `CC=CC(=O)O`, in experiment [1], the AC50 is 56 µM (active). For the same compound, the result in [15], in experiment [3], in experiment [18], in [9], in experiment [10] and in experiment [20] was inactive.
With `CNC(=C[N+](=O)[O-])NCCSCc1csc(CN(C)C)n1`, the call in experiment [2], in experiment [14], in experiment [15], in experiment [3], in [17] and in experiment [11] was inactive. In addition, the outcome in [12] was inactive.
`C=CCOCC(CC)(CO)COCC=C`: the compound was called inactive in experiment [1], in [14], in [15], in experiment [6], in experiment [9] and in experiment [10]. The outcome in experiment [11], in [12] and in experiment [20] was inactive.
As for `Cc1ccccc1S(=O)(=O)O`, the call in experiment [1], in experiment [15], in experiment [5], in experiment [8], in experiment [11] and in [12] was inactive.

The values above are taken from PubChem BioAssay (EPA / NIEHS).
